Reference: the supplement of paper PMC10849652
The full data set covers some 7,900 targets. This sample favours those with a hit. About 0.6% of all pairs of compound and target were hits.

Assays:
Experiment in all cases: log2 fold change, soluble protein after heating vs DMSO (PISA); higher = thermal stabilisation; K562 cells, 10 uM, 30 min; active = over 0.2 and 3.5 SD of the protein, either way, in both replicates (recomputed)
IRAK-1-4 Inhibitor I = compound: C1COCCN1CCN2C3=CC=CC=C3N=C2NC(=O)C4=CC(=CC=C4)[N+](=O)[O-] [IRAK-1-4 Inhibitor I]
Outline: (§1)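 Values are thermal stability changes relative to control samples and are taken from duplicates. They are stated as log2 fold changes. Before quantification by TMTpro 16plex LC-MS/MS with equalised channel sums, K562 cells at 2×10^6 cells/mL were treated with 10 μM compound for 30 min, heated in aliquots for 3 min across 48°C-58°C, pooled, extracted in PBS with 0.5% NP-40 at 4°C, and centrifuged at 21,000xg for 90 min to give the soluble supernatant.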

ibrutinib = compound: C=CC(=O)N1CCC[C@@H](n2nc(-c3ccc(Oc4ccccc4)cc3)c3c(N)ncnc32)C1 [ibrutinib]
Outline: as §1

[1] = compound: CC(=O)c1cnc2ccc(-c3cc(Cl)c(O)c(Cl)c3)nc2c1N[C@H]1CC[C@H](CN(C)C)CC1
Outline: as §1

ralimetinib = compound: CC(C)(C)Cn1c(N)nc2ccc(-c3[nH]c(C(C)(C)C)nc3-c3ccc(F)cc3)nc21 [ralimetinib]
Outline: as §1

[2] = compound: CC(C)(O)CC(=O)NCCn1ccc2ncnc(Nc3ccc(Oc4cccc(C(F)(F)F)c4)c(Cl)c3)c21
Outline: as §1

[3] = compound: CC(C)C1=C2N=C(C=C(N2N=C1)NCC3=CC=CC=C3)NCCCCCCN
Outline: as §1

[4] = compound: CC(C)C[C@@H](C=O)NC(=O)[C@H](CC(C)C)NC(=O)[C@H](CC(C)C)NC(=O)OCc1ccccc1
Outline: as §1

pinometostat = compound: CC(C)N(C[C@H]1O[C@@H](n2cnc3c(N)ncnc32)[C@H](O)[C@@H]1O)[C@H]1C[C@@H](CCc2nc3cc(C(C)(C)C)ccc3[nH]2)C1 [pinometostat]
Outline: as §1

[5] = compound: CC1=C(C(CC(=O)N1)C2=CC=C(C=C2)C(F)(F)F)C(=O)NC3=C(C=C4C(=C3)C=NN4)F
Outline: as §1

[6] = compound: CC1=C(C2=C(C=C1)C(=O)C3=CC=CC=C3N2CCCN)C
Outline: as §1

Measured: log2 fold change

PISD (UniProt Q9UG56)
inactive: IRAK-1-4 Inhibitor I -0.013 | ibrutinib -0.038 | [1] -0.068 | ralimetinib 0.02 | [2] -0.066 | [3] 0.001 | [4] 0.005 | pinometostat -0.013 | [5] -0.039 | [6] 0.147

PRG4 (UniProt Q92954)
inactive: IRAK-1-4 Inhibitor I -0.072 | ibrutinib -0.005 | [1] 0 | ralimetinib 0.011 | [2] 0.059 | [3] 0.29 | [4] 0.054 | pinometostat -0.068 | [5] 0.039 | [6] -0.127

PCBP1 (UniProt Q15365)
inactive: IRAK-1-4 Inhibitor I 0 | ibrutinib -0.017 | [1] -0.005 | ralimetinib 0.058 | [2] -0.058 | [3] -0.118 | [4] -0.006 | pinometostat -0.003 | [5] 0.023 | [6] 0.039

PSMB4 (UniProt P28070)
inactive: IRAK-1-4 Inhibitor I -0.021 | ibrutinib 0.006 | [1] 0.044 | ralimetinib -0.008 | [2] 0.045 | [3] 0.065 | [4] -0.043 | pinometostat 0.03 | [5] 0.013 | [6] 0.018

PRKAG1 isoform 3 (UniProt P54619)
inactive: IRAK-1-4 Inhibitor I 0.042 | ibrutinib -0.019 | ralimetinib 0.001 | [2] -0.011 | [3] -0.067 | [4] -0.025 | pinometostat 0.015 | [5] 0.079 | [6] 0.013
active: [1] -0.266

POLR1A (UniProt O95602)
inactive: IRAK-1-4 Inhibitor I 0.06 | ibrutinib 0.06 | [1] 0.022 | ralimetinib 0.153 | [2] -0.022 | [3] -0.091 | [4] 0.005 | pinometostat 0.07 | [5] 0.052 | [6] -0.14

PSMD7 (UniProt P51665)
active: [4] -0.216
inactive: IRAK-1-4 Inhibitor I 0.055 | ibrutinib -0.006 | [1] 0.028 | ralimetinib 0.01 | [2] 0.057 | [3] 0.019 | pinometostat 0.066 | [5] 0.034 | [6] -0.029

PSMD9 (UniProt O00233)
Chain of UniProt O00233 (O00233 whole entry, looked up): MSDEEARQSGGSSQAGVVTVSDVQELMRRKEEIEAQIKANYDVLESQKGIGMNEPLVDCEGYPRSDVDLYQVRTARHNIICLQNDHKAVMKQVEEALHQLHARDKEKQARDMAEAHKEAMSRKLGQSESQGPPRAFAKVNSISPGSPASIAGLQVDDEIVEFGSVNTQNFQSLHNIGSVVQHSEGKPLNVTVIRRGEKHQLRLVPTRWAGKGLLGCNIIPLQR
inactive: IRAK-1-4 Inhibitor I 0.033 | ibrutinib -0.005 | [1] -0.003 | ralimetinib -0.029 | [2] 0.003 | [3] 0.069 | [4] -0.015 | pinometostat -0.039 | [5] 0.017 | [6] -0.004

PRKACA (UniProt P17612)
inactive: IRAK-1-4 Inhibitor I 0.023 | ibrutinib -0.011 | [1] -0.038 | ralimetinib -0.01 | [2] 0.01 | [3] 0.008 | [4] 0.005 | pinometostat -0.06 | [5] -0.07 | [6] -0.034

PSMC6 (UniProt P62333)
inactive: IRAK-1-4 Inhibitor I -0.026 | ibrutinib 0 | [1] 0.044 | ralimetinib 0.019 | [2] 0.093 | [3] 0.077 | [4] -0.206 | pinometostat 0.01 | [5] 0.075 | [6] -0.01

POMK (UniProt Q9H5K3)
inactive: IRAK-1-4 Inhibitor I 0.046 | ibrutinib -0.036 | [1] -0.042 | ralimetinib 0.032 | [2] -0.024 | [3] -0.23 | [4] 0.027 | pinometostat 0.094 | [5] -0.009 | [6] 0.042

PARG (UniProt Q86W56)
inactive: IRAK-1-4 Inhibitor I -0.047 | ibrutinib -0.022 | [1] -0.124 | ralimetinib 0.045 | [2] -0.075 | [3] -0.203 | [4] 0.043 | pinometostat 0.059 | [5] 0.001
active: [6] 0.331

PLSCR1 (UniProt O15162)
inactive: IRAK-1-4 Inhibitor I -0.003 | ibrutinib 0.002 | [1] -0.025 | ralimetinib -0.046 | [2] 0.047 | [3] 0.031 | [4] -0.036 | pinometostat -0.015 | [5] -0.011 | [6] 0.031

PYGL (UniProt P06737)
Chain of UniProt P06737 (P06737 whole entry, looked up): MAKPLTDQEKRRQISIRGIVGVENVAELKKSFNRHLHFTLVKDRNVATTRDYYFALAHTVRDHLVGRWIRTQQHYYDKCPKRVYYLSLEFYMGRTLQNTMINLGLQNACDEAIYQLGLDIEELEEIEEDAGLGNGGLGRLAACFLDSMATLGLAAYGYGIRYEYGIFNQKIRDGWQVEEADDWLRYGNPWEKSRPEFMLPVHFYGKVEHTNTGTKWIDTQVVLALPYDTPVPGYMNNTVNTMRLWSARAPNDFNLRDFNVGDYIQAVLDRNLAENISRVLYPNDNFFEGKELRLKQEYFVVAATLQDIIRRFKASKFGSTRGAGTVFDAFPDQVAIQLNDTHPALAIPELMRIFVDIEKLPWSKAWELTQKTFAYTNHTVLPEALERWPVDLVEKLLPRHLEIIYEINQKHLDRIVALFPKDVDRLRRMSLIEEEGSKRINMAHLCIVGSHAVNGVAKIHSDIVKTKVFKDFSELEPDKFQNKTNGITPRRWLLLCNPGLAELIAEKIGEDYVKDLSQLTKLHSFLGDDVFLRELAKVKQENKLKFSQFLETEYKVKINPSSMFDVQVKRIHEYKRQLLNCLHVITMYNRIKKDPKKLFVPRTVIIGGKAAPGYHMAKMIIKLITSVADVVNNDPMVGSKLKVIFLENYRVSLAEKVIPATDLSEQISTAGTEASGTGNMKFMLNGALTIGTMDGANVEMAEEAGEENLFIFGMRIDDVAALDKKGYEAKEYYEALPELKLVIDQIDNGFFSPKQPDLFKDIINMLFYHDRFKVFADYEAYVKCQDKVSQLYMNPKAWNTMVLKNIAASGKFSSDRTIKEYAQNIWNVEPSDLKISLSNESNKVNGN
inactive: IRAK-1-4 Inhibitor I 0.004 | ibrutinib 0.033 | [1] -0.143 | ralimetinib -0.038 | [2] 0.055 | [3] 0.068 | [4] -0.031 | pinometostat -0.007 | [5] 0.019 | [6] 0.021

PDLIM7 (UniProt Q9NR12)
inactive: IRAK-1-4 Inhibitor I 0.017 | ibrutinib 0.005 | [1] -0.054 | ralimetinib 0.08 | [2] -0.035 | [3] 0.024 | [4] -0.045 | pinometostat -0.019 | [5] 0.004 | [6] 0.065

PIP4P2 (UniProt Q8N4L2)
Chain of UniProt Q8N4L2 (Q8N4L2 whole entry, looked up): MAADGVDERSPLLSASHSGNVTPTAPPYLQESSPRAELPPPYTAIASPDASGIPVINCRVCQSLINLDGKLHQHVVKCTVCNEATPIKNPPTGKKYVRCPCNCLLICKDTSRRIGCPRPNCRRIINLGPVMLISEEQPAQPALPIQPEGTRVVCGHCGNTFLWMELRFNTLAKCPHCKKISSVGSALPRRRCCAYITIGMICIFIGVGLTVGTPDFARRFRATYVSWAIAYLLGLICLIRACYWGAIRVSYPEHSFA
inactive: IRAK-1-4 Inhibitor I -0.027 | ibrutinib 0 | [1] -0.028 | ralimetinib 0.005 | [2] 0.142 | [4] 0.011 | pinometostat 0.012 | [5] 0.028 | [6] 0.033
active: [3] -0.624

PPT1 (UniProt P50897)
Chain of UniProt P50897 (P50897 whole entry, looked up): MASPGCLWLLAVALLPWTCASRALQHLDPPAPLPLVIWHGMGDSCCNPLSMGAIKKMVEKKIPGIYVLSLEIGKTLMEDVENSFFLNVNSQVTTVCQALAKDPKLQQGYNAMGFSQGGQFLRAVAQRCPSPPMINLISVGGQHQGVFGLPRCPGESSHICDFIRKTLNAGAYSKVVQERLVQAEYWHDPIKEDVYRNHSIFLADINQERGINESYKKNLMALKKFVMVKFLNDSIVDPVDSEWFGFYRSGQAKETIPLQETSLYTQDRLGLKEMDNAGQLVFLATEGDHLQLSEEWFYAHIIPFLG
inactive: IRAK-1-4 Inhibitor I 0.041 | ibrutinib 0.049 | [1] 0.008 | ralimetinib -0.072 | [2] 0.039 | [4] 0.048 | pinometostat -0.036 | [5] 0.018 | [6] -0.06
active: [3] -0.406

PRCP (UniProt P42785)
inactive: IRAK-1-4 Inhibitor I 0.04 | ibrutinib 0.012 | [1] 0.014 | ralimetinib -0.01 | [2] -0.072 | [3] -0.077 | [4] -0.025 | pinometostat -0.006 | [5] 0.012 | [6] -0.101

POLR2E (UniProt P19388)
inactive: IRAK-1-4 Inhibitor I -0.106 | ibrutinib -0.012 | [1] 0.218 | ralimetinib -0.041 | [2] -0.061 | [3] 0.081 | [4] 0.065 | pinometostat 0.108 | [5] -0.055 | [6] -0.014

PTPN12 (UniProt Q05209)
inactive: IRAK-1-4 Inhibitor I -0.011 | ibrutinib -0.008 | ralimetinib 0.004 | [2] 0.039 | [3] -0.101 | [4] 0.057 | pinometostat 0.045 | [5] -0.004 | [6] 0.004
active: [1] 0.264

PI4K2A (UniProt Q9BTU6)
Chain of UniProt Q9BTU6 (Q9BTU6 whole entry, looked up): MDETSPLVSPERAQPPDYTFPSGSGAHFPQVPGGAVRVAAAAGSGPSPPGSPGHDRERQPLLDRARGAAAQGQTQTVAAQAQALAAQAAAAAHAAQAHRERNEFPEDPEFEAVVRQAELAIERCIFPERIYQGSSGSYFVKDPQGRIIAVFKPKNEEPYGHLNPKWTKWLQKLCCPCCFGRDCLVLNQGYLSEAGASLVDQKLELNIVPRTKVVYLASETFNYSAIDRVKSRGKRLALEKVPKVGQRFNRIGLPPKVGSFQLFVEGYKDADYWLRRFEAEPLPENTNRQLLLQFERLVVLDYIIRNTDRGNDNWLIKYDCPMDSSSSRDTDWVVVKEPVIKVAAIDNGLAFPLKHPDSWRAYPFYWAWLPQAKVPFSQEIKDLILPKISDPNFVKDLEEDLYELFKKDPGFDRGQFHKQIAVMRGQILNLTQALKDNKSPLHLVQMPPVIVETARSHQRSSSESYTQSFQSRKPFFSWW
inactive: IRAK-1-4 Inhibitor I 0.01 | ibrutinib -0.018 | [1] -0.026 | ralimetinib -0.072 | [2] -0.062 | [3] -0.158 | [4] -0.002 | pinometostat -0.024 | [5] -0.005 | [6] -0.006

PSMD11 (UniProt O00231)
active: [4] -0.263
inactive: IRAK-1-4 Inhibitor I -0.048 | ibrutinib 0 | [1] 0.086 | ralimetinib 0.076 | [2] 0 | [3] -0.001 | pinometostat 0.029 | [5] 0.011 | [6] 0.037

PRKAA1 isoform 2 (UniProt Q13131)
inactive: IRAK-1-4 Inhibitor I 0.046 | ibrutinib -0.006 | ralimetinib -0.003 | [2] -0.009 | [3] -0.025 | [4] -0.014 | pinometostat -0.014 | [5] 0.022 | [6] 0.019
active: [1] -0.343

PTPN23 (UniProt Q9H3S7)
Chain of UniProt Q9H3S7 (Q9H3S7 whole entry, looked up): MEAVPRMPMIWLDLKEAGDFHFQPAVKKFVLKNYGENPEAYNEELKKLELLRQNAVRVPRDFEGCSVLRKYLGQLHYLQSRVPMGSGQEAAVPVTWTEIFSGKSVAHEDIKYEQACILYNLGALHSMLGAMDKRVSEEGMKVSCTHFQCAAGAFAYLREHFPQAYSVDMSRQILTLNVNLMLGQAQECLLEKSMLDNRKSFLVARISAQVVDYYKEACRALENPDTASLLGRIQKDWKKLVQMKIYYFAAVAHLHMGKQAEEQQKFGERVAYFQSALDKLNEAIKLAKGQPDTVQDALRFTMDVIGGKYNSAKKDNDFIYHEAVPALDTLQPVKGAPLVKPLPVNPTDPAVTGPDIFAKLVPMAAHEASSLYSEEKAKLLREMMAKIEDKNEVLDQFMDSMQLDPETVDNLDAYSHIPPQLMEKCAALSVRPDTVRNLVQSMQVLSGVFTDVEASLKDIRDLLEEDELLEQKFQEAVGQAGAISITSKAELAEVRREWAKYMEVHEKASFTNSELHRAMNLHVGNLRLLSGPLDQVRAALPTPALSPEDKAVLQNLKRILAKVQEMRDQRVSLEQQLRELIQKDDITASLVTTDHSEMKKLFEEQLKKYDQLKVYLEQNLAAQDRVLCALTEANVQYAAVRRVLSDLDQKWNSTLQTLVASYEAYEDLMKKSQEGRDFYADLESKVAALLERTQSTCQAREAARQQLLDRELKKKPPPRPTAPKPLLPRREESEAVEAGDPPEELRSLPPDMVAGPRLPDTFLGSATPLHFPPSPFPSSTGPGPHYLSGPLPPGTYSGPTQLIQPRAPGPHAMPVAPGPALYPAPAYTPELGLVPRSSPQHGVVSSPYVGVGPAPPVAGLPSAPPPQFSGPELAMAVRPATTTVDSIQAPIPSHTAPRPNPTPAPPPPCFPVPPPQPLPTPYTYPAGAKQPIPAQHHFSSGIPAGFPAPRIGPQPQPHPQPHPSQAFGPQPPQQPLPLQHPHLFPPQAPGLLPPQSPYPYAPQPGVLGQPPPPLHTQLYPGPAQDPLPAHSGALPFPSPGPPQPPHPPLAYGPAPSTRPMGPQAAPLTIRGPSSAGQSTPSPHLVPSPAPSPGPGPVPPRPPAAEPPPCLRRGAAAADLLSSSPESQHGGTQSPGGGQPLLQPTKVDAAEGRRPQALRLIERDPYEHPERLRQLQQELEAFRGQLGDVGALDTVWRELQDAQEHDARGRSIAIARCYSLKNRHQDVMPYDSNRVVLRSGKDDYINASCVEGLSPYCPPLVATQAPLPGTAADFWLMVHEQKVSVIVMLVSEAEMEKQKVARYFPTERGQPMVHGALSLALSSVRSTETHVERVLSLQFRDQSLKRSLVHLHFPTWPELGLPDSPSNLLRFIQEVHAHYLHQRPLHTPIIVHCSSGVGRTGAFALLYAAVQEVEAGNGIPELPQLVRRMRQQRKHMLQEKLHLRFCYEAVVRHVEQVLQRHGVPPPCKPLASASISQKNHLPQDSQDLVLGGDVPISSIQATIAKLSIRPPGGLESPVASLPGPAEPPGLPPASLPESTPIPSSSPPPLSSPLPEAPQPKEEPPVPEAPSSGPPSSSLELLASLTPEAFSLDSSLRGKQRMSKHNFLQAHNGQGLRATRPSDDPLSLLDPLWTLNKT
inactive: IRAK-1-4 Inhibitor I -0.008 | ibrutinib -0.052 | [1] -0.044 | ralimetinib 0.013 | [2] -0.061 | [3] -0.095 | [4] 0.038 | pinometostat -0.009 | [5] -0.036 | [6] 0.046

PRKCD (UniProt Q05655)
inactive: IRAK-1-4 Inhibitor I 0.043 | ibrutinib -0.027 | ralimetinib -0.041 | [2] -0.013 | [3] -0.004 | [4] 0.022 | pinometostat 0.017 | [5] -0.024 | [6] 0
active: [1] -0.685

PIR (UniProt O00625)
inactive: IRAK-1-4 Inhibitor I -0.016 | ibrutinib 0.019 | [1] 0.016 | ralimetinib -0.056 | [2] 0.073 | [3] 0.011 | [4] -0.042 | pinometostat -0.01 | [5] 0.015 | [6] 0.037

PSMD5 (UniProt Q16401)
Chain of UniProt Q16401 (Q16401 whole entry, looked up): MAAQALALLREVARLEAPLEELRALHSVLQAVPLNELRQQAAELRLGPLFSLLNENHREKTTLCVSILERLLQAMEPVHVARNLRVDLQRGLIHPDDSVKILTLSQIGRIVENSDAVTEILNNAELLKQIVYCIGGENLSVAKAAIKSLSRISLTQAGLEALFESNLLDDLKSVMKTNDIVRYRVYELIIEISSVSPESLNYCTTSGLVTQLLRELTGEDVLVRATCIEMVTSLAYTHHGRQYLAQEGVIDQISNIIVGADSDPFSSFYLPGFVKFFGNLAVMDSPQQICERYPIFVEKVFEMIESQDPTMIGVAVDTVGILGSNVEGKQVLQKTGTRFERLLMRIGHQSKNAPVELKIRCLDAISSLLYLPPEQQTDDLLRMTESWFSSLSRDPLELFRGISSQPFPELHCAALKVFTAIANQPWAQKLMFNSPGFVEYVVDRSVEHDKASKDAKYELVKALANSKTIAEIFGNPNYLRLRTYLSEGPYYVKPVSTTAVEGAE
inactive: IRAK-1-4 Inhibitor I 0.04 | ibrutinib -0.004 | [1] 0.047 | ralimetinib -0.013 | [2] -0.033 | [3] -0.106 | [4] -0.061 | pinometostat -0.003 | [5] 0 | [6] -0.042

PMPCA (UniProt Q10713)
inactive: IRAK-1-4 Inhibitor I 0.016 | ibrutinib -0.008 | [1] -0.029 | ralimetinib 0.057 | [2] -0.155 | [3] 0.097 | [4] -0.003 | pinometostat -0.015 | [5] -0.034 | [6] 0.055

PRMT7 (UniProt Q9NVM4)
Chain of UniProt Q9NVM4 (Q9NVM4 whole entry, looked up): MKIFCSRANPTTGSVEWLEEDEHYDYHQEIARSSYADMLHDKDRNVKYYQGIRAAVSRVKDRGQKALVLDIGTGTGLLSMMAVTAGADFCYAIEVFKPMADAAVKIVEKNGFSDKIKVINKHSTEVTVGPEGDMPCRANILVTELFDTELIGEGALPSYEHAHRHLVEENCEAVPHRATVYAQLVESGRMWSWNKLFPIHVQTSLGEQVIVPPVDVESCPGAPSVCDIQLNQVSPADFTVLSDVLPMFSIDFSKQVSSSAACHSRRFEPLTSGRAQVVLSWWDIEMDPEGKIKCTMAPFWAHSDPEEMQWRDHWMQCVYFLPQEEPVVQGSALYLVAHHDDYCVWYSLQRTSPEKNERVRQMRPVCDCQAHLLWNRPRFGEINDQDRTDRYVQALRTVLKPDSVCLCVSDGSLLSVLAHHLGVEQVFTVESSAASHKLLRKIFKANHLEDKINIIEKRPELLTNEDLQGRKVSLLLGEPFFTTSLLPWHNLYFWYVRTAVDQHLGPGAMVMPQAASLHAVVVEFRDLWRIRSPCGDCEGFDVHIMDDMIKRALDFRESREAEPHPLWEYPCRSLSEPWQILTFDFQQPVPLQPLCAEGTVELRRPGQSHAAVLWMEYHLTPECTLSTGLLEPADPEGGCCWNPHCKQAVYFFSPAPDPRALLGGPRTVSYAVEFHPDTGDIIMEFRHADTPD
active: [3] -0.329
inactive: IRAK-1-4 Inhibitor I 0.044 | ibrutinib -0.061 | [1] -0.004 | ralimetinib -0.005 | [2] 0.048 | [4] -0.033 | pinometostat 0.074 | [5] -0.022 | [6] -0.065

POLD1 (UniProt P28340)
inactive: IRAK-1-4 Inhibitor I -0.009 | ibrutinib 0.021 | [1] -0.081 | ralimetinib -0.02 | [2] -0.085 | [3] -0.12 | [4] 0.11 | pinometostat 0.024 | [5] -0.005 | [6] -0.011
